# Source: PubChem BioAssay (EPA / NIEHS)
# Some structures have more than one record in an assay (separate samples or runs), and their calls can disagree. The source made the active and inactive calls. How the source made its calls: active means hit-call score of the fitted dose curve at least 0.9, where 1 is the maximum; inactive means score below 0.9.
# Assay: CCTE_Shafer_MEA_dev_per_network_spike_spike_number_mean: CCTE's Neural Network Formation Assay for Mean Number of Spikes in a Network Spike, Shafer Lab (AID 2284053);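 on AC50: fitted as decrease in spikes per network spike relative to DMSO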
# How it was run: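 Rat cortical primary cultures on 48-well MEA; compound from day 0, re-dosed with full media change DIV 5, 9. Recorded DIV 5, 7, 9, 12; spikes in 0.05 s window at network-spike peak ÷ total network spikes; AUC; loss vs DMSO.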
SMILES,AC50,outcome
C[n+]1ccc(-c2cc[n+](C)cc2)cc1,1.44 µM (active),
C/C(=C/C=C/[C@@H](C)C(=O)O)[C@H]1CN[C@H](C(=O)O)[C@H]1CC(=O)O,1.05 µM (active),inactive
CP(=O)(O)CCC(N)C(=O)O (centres undefined),,inactive
NCCc1cc(O)c(O)cc1O,4.47 µM (active),
CCOP(=S)(OCC)SCS(=O)C(C)(C)C (centres undefined),,inactive
C[n+]1ccc(-c2ccccc2)cc1,,inactive
O=C(O)CNCP(=O)(O)O,,inactive
C#CCN(C)[C@H](C)Cc1ccccc1,,inactive
Cn1nc(C(F)(F)F)c(CS(=O)(=O)C2=NOC(C)(C)C2)c1OC(F)F,50 µM (active),
CCCCC(CC)COC(=O)c1cc(Br)c(Br)c(Br)c1Br (centres undefined),18.8 µM (active),
CC1(C)C(C=C(Cl)c2ccc(Cl)cc2)C1C(=O)OC(C#N)c1ccc(F)c(Oc2ccccc2)c1 (centres undefined),6.7 µM (active),
CCOP(=O)(Oc1cnc(C(C)(C)C)nc1)OC(C)C (centres undefined),,inactive
CC1(C)[C@H](C=C(Cl)Cl)[C@H]1C(=O)OCc1c(F)c(F)cc(F)c1F,13.1 µM (active),
CC(=O)[O-].CC(=O)[O-].O.O.O.[Pb+2],20.2 µM (active),
CC1(C)C(C=C(Cl)Cl)C1C(=O)O[C@H](C#N)c1cccc(Oc2ccccc2)c1 (some centres undefined),2.74 µM (active),
CCOP(=O)(OCC)OC(Cl)C(Cl)(Cl)Cl (centres undefined),1.92 µM (active),
CCOP(=O)(OCC)SCSC(C)(C)C,,inactive
CC1(C)[C@@H](C=C(Cl)Cl)[C@@H]1C(=O)O[C@@H](C#N)c1ccc(F)c(Oc2ccccc2)c1,5.82 µM (active),
